In a collection of fitness landscapes (doi:10.1126/science.1257360) one finds enrichment ratio data, which are given here for 153 variants.

Over roughly 140,000 sequences, “enrichment ratio after two sorts for PhoP signalling” has its median near 0; the highest 2% begin near 11. The full list was thinned out, with the highest values kept by preference. Some results are limits rather than exact numbers.

B1: PhoQ; a variant is named by its letters at X, in order, P23837 (parent)
chain: MKKLLRLFFPLSLRVRFLLATAAVVLVLSLAYGMVALIGYSVSFDKTTFRLLRGESNLFYTLAKWENNKLHVELPENIDKQSPTMTLIYDENGQLLWAQRDVPWLMKMIQPDWLKSNGFHEIEADVNDTSLLLSGDHSIQQQLQEVREDDDDAEMTHSVAVNVYPATSRMPKLTIVVVDTIPVELKSSYMVWSWFIYVLSANLLLVIPLLWVAAWWSLRPIEALAKEVRELEEHNRELLNPATTRELTSLVRNLNRLLKSERERYDKYRTTLTDLTHSLKTPLXXLQXXLRSLRSEKMSVSDAEPVMLEQISRISQQIGYYLHRASMRGGTLLSRELHPVAPLLDNLTSALNKVYQRKGVNISLDISPEISFVGEQNDFVEVMGNVLDNACKYCLEFVEISARQTDEHLYIVVEDDGPGIPLSKREVIFDRGQRVDTLRPGQGVGLAVAREITEQYEGKIVAGESMLGGARMEVIFGRQHSAPKDE

In this test the parent is B1. Kind of test: enrichment ratio after two sorts for PhoP signalling (ratio (wild type AVST 3.29)); higher = more functional. The note with it: with PhoP (E. coli).
With GFAN, the enrichment ratio is no more than 0.25. With KGPY the figure was no more than 0.25; with SALV, 14.6; with NSLV, 2.78. With KQLV the figure was no more than 0.25. The value for SKHK was no more than 0.25.

With FSLV, the enrichment ratio was 8.86. The value for SFLV was 1.19; that for KSLV was no more than 0.25.

For the variant TSLV, the enrichment ratio is 14.6.

For SSLV, the enrichment ratio came out at 16.8. With SKLV the figure was 12.

As for DLQF, the enrichment ratio is no more than 0.25. Consider PGYR, for which the enrichment ratio was no more than 0.25. With QDIQ the figure was no more than 0.25; with RNIE, no more than 0.25. The value for YSWN was no more than 0.25; that for IQID was no more than 0.25; that for LDQS was no more than 0.25.

Regarding NFLV, the enrichment ratio is no more than 0.25. On to STLV, for which the enrichment ratio was 15.4. The value for SPLV was no more than 0.25. The value for KYLV was no more than 0.25. The value for QPLV was no more than 0.25; that for MMLV was no more than 0.25; that for MELV was 18.1. As for MPLV, the enrichment ratio was no more than 0.25.

SQLV: the enrichment ratio stood at 11.8.

Take DPLV: the enrichment ratio was no more than 0.25. The value for SYLV was 0.334.

In the case of YGLV, the enrichment ratio was 13.5. The value for ITPL was no more than 0.25; that for WHNG was no more than 0.25; that for TSSF was 9.67. With YPTT the figure was no more than 0.25; with ISMW, no more than 0.25; with FIHY, no more than 0.25.

Turning to QLFD, the enrichment ratio stood at 3.39. HRQG: the enrichment ratio was no more than 0.25. The value for YGLM was 13. With YGWM the figure was no more than 0.25. With YGDM the figure was 0.798; with HFAL, no more than 0.25; with SCRE, no more than 0.25.

Consider DVLL, for which the enrichment ratio is no more than 0.25.

As to SLSE, the enrichment ratio was 1.48. TISE: the enrichment ratio turned out to be 24.4. In the case of NASE, the enrichment ratio was no more than 0.25. The value for AISE was 2.44; that for DDSE was 1.96. As for TESE, the enrichment ratio amounted to 20. With QESE the figure was no more than 0.25. The value for SESE was 24.9; that for KASE was no more than 0.25; that for NESE was no more than 0.25. As to TASE, the enrichment ratio turned out to be 11.3. With RISE the figure was no more than 0.25. For the variant HLPY, the enrichment ratio is no more than 0.25. With MSKE the figure was no more than 0.25; with YPSK, no more than 0.25.

With TVFP, the enrichment ratio was no more than 0.25. As to VDTN, the enrichment ratio was no more than 0.25. As to KYSE, the enrichment ratio is no more than 0.25. Consider LNSE, for which the enrichment ratio is no more than 0.25. With DPSE the figure was no more than 0.25; with NVSE, no more than 0.25.

Consider SISE, for which the enrichment ratio is 12.6.

Regarding TVSE, the enrichment ratio was 14.1.

With GNSE, the enrichment ratio is no more than 0.25. With SRSE the figure was no more than 0.25. Turning to SNSE, the enrichment ratio came to 16.4. Take SDSE: the enrichment ratio was no more than 0.25.

SQSE: the enrichment ratio is 11.4. For SPSE, the enrichment ratio is no more than 0.25. On to FFRE, for which the enrichment ratio was no more than 0.25. With EVVH the figure was no more than 0.25; with TGPK, no more than 0.25. With GKHW the figure was no more than 0.25; with FNVA, no more than 0.25; with KTII, no more than 0.25. With TGSE the figure was 7.38.

For the variant GGSE, the enrichment ratio was no more than 0.25. With SGSE the figure was 15.4.

On to IEKG, for which the enrichment ratio is no more than 0.25. With LARL the figure was no more than 0.25; with SSPS, no more than 0.25; with YHLR, no more than 0.25. With MSYD the figure was no more than 0.25. As to MSYK, the enrichment ratio was no more than 0.25. The value for MSGM was 6.76; that for MSPI was no more than 0.25; that for MSWI was 14.1. With MSYI the figure was 12.1. The value for MSCA was 0.541. MSPM: the enrichment ratio was no more than 0.25. The value for MSWM was 23.7; that for MSCS was 0.763. With MSTA, the enrichment ratio is no more than 0.25. The value for MSCI was 16.7. With KTWF the figure was no more than 0.25; with YIVR, no more than 0.25; with DSYR, no more than 0.25.

WDLV: the enrichment ratio was no more than 0.25.

Regarding SPGS, the enrichment ratio is no more than 0.25. The value for AEGC was 2.22; that for MAFL was 12.9; that for MSSF was 0.41.

As to MSFD, the enrichment ratio was no more than 0.25.

MSSM: the enrichment ratio stood at 11.9. Take MSFY: the enrichment ratio was 12.3. With NAFL the figure was 0.25. With MSQM the figure was no more than 0.25; with MSAT, 7.26; with KAFL, no more than 0.25. For WIAS, the enrichment ratio is no more than 0.25.

With KSFY, the enrichment ratio is no more than 0.25. The value for MSAS was 12.6. The value for PAHY was no more than 0.25; that for AKLK was no more than 0.25. With MEND the figure was no more than 0.25. Regarding PTHW, the enrichment ratio was no more than 0.25. With AVIT the figure was 1.3; with MIMD, no more than 0.25. For the variant LLDF, the enrichment ratio was no more than 0.25. With NAWF the figure was no more than 0.25.

In the case of PFLK, the enrichment ratio was no more than 0.25. For RPFK, the enrichment ratio is no more than 0.25. With MSFC the figure was 14.1; with MSGD, no more than 0.25; with MSFA, 2.31.

Take MSHP: the enrichment ratio is no more than 0.25. The value for MSLF was 1.86; that for MSTD was no more than 0.25. The value for MSHQ was 12. The value for MSLA was 5.33; that for MSLM was 15.9. For the variant MSGR, the enrichment ratio was no more than 0.25. The value for MSGI was 17.5. The value for MSTC was 1.5. With IAPP, the enrichment ratio was no more than 0.25. The value for NMIK was no more than 0.25; that for DCGT was no more than 0.25; that for EMPS was no more than 0.25.

As for NEEL, the enrichment ratio was no more than 0.25. Take MHMN: the enrichment ratio is no more than 0.25. NGVW: the enrichment ratio was no more than 0.25. The value for MSTI was 18.2; that for MEFL was 8.98; that for MSLY was 0.424. With MSCF the figure was 1.71. With MRHM the figure was no more than 0.25; with MSGQ, 14.3; with MSHM, 22.
